# From PubChem BioAssay
# Many of the other results were omitted from the sample, so hits are more common in it than they were.
# Tgondii IFNg = T. gondii growth inhibition with IFN-gamma, primary screen, cell-based | hit rate 3.8% among 69,000 | activity change, negative = inhibition, % (no concentration beside the values) | Toxoplasma gondii growth in IFN-gamma-treated host cells; stronger effect = lower value; in the data active = activity change below about -70%, passing the limit was not always enough;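 also: host cells are HeLa cells infected with Toxoplasma gondii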
# Hits are given with their value; – = inactive; ! = a repeat was not active.
SMILES,Tgondii IFNg
CN(Cc1ccccn1)C(=O)c1cc(-c2cnc(-c3cccc(F)c3)nc2)cn1C,–
NCCc1cccc(-c2cc(NCCO)nc3[nH]ccc23)c1,–
c1ccc(SSc2ccccc2)cc1,–
CN(C)C(=O)c1ccc2ncnc(N3CCCC3)c2c1,–
Nc1ccccc1SCC(O)Cn1ccc2ccccc21 (centres undefined),–
CO[C@@H]1CN(C)C(=O)c2cc(NC(=O)Nc3c(C)noc3C)ccc2OC[C@H](C)NC[C@@H]1C,-76
C[C@@H]1CN([C@@H](C)CO)C(=O)c2c(c3ccccc3n2C)-c2ccccc2CO[C@H]1CN(C)Cc1cccc(C(F)(F)F)c1,–
Cc1cccc(-c2nc(Cn3nnc(-c4nc(-c5cccc(Cl)c5)no4)c3C)c(C)o2)c1,–
Cc1ccc(NC(=O)N2CCC3(CC2)CC(CC(=O)NC2CC2)c2ccccc2O3)cc1 (centres undefined),–
Cc1nc2n(n1)CCN(C(=O)c1cnn3c1NC(C)CC3C(F)(F)F)C2 (centres undefined),–
CC[C@H](C)[C@H]1O[C@]2(CC[C@@H]1C)C[C@@H]1C[C@@H](C/C=C(\C)[C@@H](O[C@H]3C[C@H](OC)[C@@H](O[C@H]4C[C@H](OC)[C@@H](O)[C@H](C)O4)[C@H](C)O3)[C@@H](C)/C=C/C=C3\CO[C@@H]4[C@H](O)C(C)=C[C@@H](C(=O)O1)[C@]34O)O2,-86.8!
CC(C)N1CCN(Cc2ccc(C(=O)N3CCC(N4CCCCC4)CC3)cc2)C(=O)C1=O,–
CCCCc1nc2ccccc2c(=O)n1NC(=O)c1c(O)c2ccccc2n(CCC)c1=O,-113.8
Cc1ccc(C)c(N2CCN(C(=O)CC3Nc4c5ccccc5nc(=S)n4C3=O)CC2)c1 (centres undefined),–
COc1ccc(-c2ncc(Cl)cn2)c2ccc(C)nc12,–
CCCCN(CCCC)c1ccc(S(=O)(=O)c2ccccc2)cc1,–
O=C(NCc1cccc(F)c1)c1nc(CS(=O)(=O)c2ccc(Cl)cc2)no1,-87
CC(C)CNC(=O)c1cc2c(s1)CCN2C(=O)C1CC1,–
CCCOC1CCCN(Cc2cc3cc(OC)ccc3[nH]c2=O)C1 (centres undefined),–
CSc1cccc(NC(=O)c2nnn(Cc3nc(-c4ccccc4C)oc3C)c2C)c1,–
COc1ccc(C2CCCN2C(=O)c2[nH]c3ccc(OC)cc3c2C)cc1 (centres undefined),–
O=C(c1cc2cccnc2n(Cc2ccc(Cl)cc2)c1=O)N1CCN(c2ccc(F)cc2)CC1,-98
CCOC(=O)c1ccc(NC(=O)N2CCC3(CC2)Nc2cc(F)ccc2-n2cccc23)cc1,–
COc1cc(C)c(C)cc1S(=O)(=O)N1CCN(Cc2csc(C)n2)CC1,–
O=C(c1ccco1)N1Cc2nccn2CC(COc2cccnc2)C1 (centres undefined),–
SMILES,Tgondii IFNg
CSc1ccc(C2c3[nH]c4ccccc4c3CCN2C(=O)c2cccc(Cl)c2)cc1 (centres undefined),–
O=C(NCCCn1ccnc1)[C@@H]1CN(Cc2ccccc2)C[C@H]1C(=O)c1ccc(F)cc1,–
CC(C)N1CCOCC2(CCC(CNc3cc(N(C)C)ncn3)O2)C1 (centres undefined),–
COc1ccc(C(=O)Nc2ccc(-c3nc(Cn4nc(C)cc4C)c(C)o3)cc2)cc1,-92
Cc1ccc(SCc2ccccc2C(=O)Nc2cc(Cl)ccc2O)cc1,-74.7
COc1ccc(-c2nc3c(s2)CN(S(=O)(=O)c2ccccc2C)CC3)cc1OC,-94
Cc1ccc(CN(Cc2cc3cccc(C)c3[nH]c2=O)C(=O)c2ccco2)cc1,-79
Clc1ccccc1CSc1nc(NC2CCCCC2)c2ccccc2n1,–
COc1ccc(-c2nc3c(s2)CN(S(=O)(=O)Cc2ccccc2)CC3)cc1OC,–
O=C(Cn1ncc2c(N3CCOCC3)ncnc21)N1CCN(c2ccccc2)CC1,–
S=c1sc2ccccc2n1CCn1c(=S)sc2ccccc21,–
COc1ccc(Cc2nnc(NC(=O)NC3CCNCC3)s2)cc1OC,–
Cc1nc(-c2ccc(Cl)cc2)sc1CCNS(=O)(=O)c1cc(F)ccc1F,–
CC(C)NC(=O)C(C)Oc1ccc(S(=O)(=O)NCc2ccccn2)cc1 (centres undefined),–
COc1ccc(-c2ccccc2C(N)=O)c(C)c1,–
CSc1ncc(Cn2cnc(-c3ccccc3)c2-c2nccn2C)n1C,–
Cc1ccc2c(c1)c(CNC(C)COc1ccccc1)nn2C (centres undefined),–
CN(CCNC(=O)CCN1CCCCCCC1)S(C)(=O)=O,–
Cc1cccc(C(=O)NCCc2sc(-c3ccccc3)nc2C)c1,–
CC(Cn1cc(Cl)cn1)c1cc(=O)[nH]c(NCC2COc3ccccc3O2)n1 (centres undefined),–
NCC1Cc2cc(-c3ccccc3OCCn3ccnc3)cc(Cl)c2O1 (centres undefined),-81.2
CCc1ccc(CNC(=O)c2nnn(Cc3nc(-c4cccc(C)c4)oc3C)c2C)cc1,-80
COc1ccccc1OC(=O)CNC(=O)Cc1ccc(C(=O)c2ccc(C)cc2)n1C,–
NCC(=O)Nc1ccc(-n2nc(C(F)(F)F)cc2-c2ccc3c(ccc4ccccc43)c2)cc1,-87
Cc1cc(C)n(CCCC(=O)N2CCNCC2C(=O)NC2CC2)n1 (centres undefined),–
SMILES,Tgondii IFNg
CC(C)N1CCC2(CC1)CC(NCc1cnn(C)c1)c1ccccc1O2 (centres undefined),–
Cc1cccc(Nc2nc(C(=O)NC3CCCCCCC3)nc3ccccc23)c1,-83
c1ccc(Oc2nc(NCc3ccco3)nc(NCc3ccco3)n2)cc1,–
COc1ccc(OC)c(CNc2nc(-c3nnc(-c4ccc(C)cc4)o3)nc3ccccc23)c1,–
COCCn1c(-c2ccc(OC)cc2)cnc1SCC(=O)Nc1ccc(C)c(Cl)c1,-90
Cc1occc1C(=O)N1CCC2(CCN(Cc3cccc(F)c3)C2=O)C1 (centres undefined),–
CO[C@H]1CC(O[C@@H]2/C(C)=C/C[C@@H]3C[C@@H](C[C@]4(C=C[C@H](C)[C@@H](C5CCCCC5)O4)O3)OC(=O)[C@@H]3C=C(C)[C@@H](O)[C@H]4OC/C(=C\C=C\[C@@H]2C)[C@]43O)O[C@@H](C)C1O[C@H]1C[C@H](OC)[C@@H](O)[C@H](C)O1 (some centres undefined),-73.2
c1cc(-n2ccnc2)cc(-n2cnnc2)c1,–
CSc1nc(N)nc(COc2ccccc2Cl)n1,–
O=C(Nc1cccc2ccccc12)N1CCOCC1,–
Cc1cnc(N2C[C@@H]3N(c4ncccn4)CCC[C@@]3(C(=O)NCC3CC3)C2)nc1,–
O=C(O)C1CC(N2CCOCC2)CCN1C(=O)c1ccoc1 (centres undefined),–
O=C(Cn1c(=O)cc(-c2nc(C3CC3)no2)c2ccccc21)NCc1ccc(F)cc1,–
CC(=O)O[C@@H]1C[C@H]2C(C)(C)C(=O)C=C[C@]2(C)[C@H]2CC[C@@]3(C)[C@H](c4ccoc4)OC(=O)[C@H]4O[C@]43[C@@]21C,–
COc1ccc2[nH]c3c(c2c1)CCNC31C(=O)N(C)c2ccccc21 (centres undefined),–
O=C(c1cn(-c2ccccc2)nn1)N1CCC(c2ccccc2Cl)C1 (centres undefined),–
Cc1ccc(S(=O)(=O)NCCc2csc(-c3ccc(F)cc3)n2)cc1,–
Cc1nc(-c2ccc(F)cc2)sc1CCNC(=O)c1ccc(C(C)(C)C)cc1,–
Cc1cc(C)n(-c2nc3ccccc3s2)n1,–
